# Source: PubChem BioAssay (National Center for Advancing Translational Sciences (NCATS))
# Shown are actives, neighbours in structure and some others; about 10% of the full set was active somewhere.
# PNC assembly inh = High Content Assay for Compounds that inhibit the Assembly of the Perinucleolar Compartment; PC3M PTB-GFP, PNC prevalence imaging, 16 h; stronger effect = lower value; activity change (PNC), negative = inhibition, % at 10 µM; actives 3.1% (n = 140,000); AID 2417, 2010;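 active means readout at or below -70, meaning at least 70% loss of cells showing the perinucleolar compartment, a nuclear body marking cancer cells; inconclusive means readout between -30 and a set limit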;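 further: plate controls were DMSO wells for no effect and camptothecin positive control wells for full effect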
#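 Read-out is percentage of cells bearing a perinucleolar compartment, from automated 20x imaging of fixed, Hoechst-stained PC3M PTB-GFP cells. Cells were seeded 4 h, then exposed 16 h to compound (23 nl of library stock) in duplicate plates.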
# ALDH1A1 inh = qHTS Assay for Inhibitors of Aldehyde Dehydrogenase 1 (ALDH1A1); Aldehyde dehydrogenase 1A1 (Homo sapiens), P00352; Purified ALDH1A1, NADH fluorescence, propionaldehyde substrate; Potency, µM (series often up to 75.3 µM), inactives show top-dose activity, negative = inhibition, most hits filed as inhibitors; actives 7.3% (n = 220,000); AID 1030, 2008;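 further: potency means the concentration at half of the fitted maximal effect; plate controls were no enzyme wells and a reference inhibitor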
# Target sequence (P00352 whole entry, looked up): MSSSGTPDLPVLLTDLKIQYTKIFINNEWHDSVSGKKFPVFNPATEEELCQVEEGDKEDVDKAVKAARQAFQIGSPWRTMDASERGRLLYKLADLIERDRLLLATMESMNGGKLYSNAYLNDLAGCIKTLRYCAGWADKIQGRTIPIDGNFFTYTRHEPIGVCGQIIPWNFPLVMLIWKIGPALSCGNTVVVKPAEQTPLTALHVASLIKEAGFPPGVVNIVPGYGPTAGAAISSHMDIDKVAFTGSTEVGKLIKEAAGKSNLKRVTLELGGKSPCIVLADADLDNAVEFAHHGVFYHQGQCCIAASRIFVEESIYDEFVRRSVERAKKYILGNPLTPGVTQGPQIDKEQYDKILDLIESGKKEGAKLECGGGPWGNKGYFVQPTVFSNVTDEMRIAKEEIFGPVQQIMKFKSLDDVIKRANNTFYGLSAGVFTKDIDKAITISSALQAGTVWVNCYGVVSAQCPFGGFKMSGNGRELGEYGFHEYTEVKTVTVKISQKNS
# HPGD block = qHTS Assay for Inhibitors of HPGD (15-Hydroxyprostaglandin Dehydrogenase). purified HPGD, NADH fluorescence kinetic, PGE2 substrate. actives 4.3% (n = 150,000). Potency, µM, for the others: at the highest dose activity change, negative = inhibition, usual class: inhibitors. 15-hydroxyprostaglandin dehydrogenase [NAD(+)] (Homo sapiens), P15428; further: potency means the concentration at half of the fitted maximal effect
# Target sequence (P15428 whole entry, looked up): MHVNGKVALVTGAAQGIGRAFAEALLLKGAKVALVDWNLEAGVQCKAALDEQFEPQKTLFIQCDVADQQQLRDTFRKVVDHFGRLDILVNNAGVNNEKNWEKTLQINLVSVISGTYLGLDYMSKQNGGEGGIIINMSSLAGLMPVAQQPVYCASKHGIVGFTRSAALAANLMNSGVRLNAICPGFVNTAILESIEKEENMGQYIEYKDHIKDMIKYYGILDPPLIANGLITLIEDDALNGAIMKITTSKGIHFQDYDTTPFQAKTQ
#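 20 nM HPGD preincubated 15 min at room temperature with compound in 50 mM Tris-HCl pH 8, 0.01% Tween 20. Started with 1 mM NAD+ and 30 uM prostaglandin E2; NADH fluorescence (360/450 nm) read 5 times over 30-s intervals, last minus first.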
# Lamin A splicing = qHTS Assay for Modulators of Lamin A Splicing | HeLa LMNA splicing GFP/RFP minigene ratio, 48 h | Potency, µM (top dose mostly 46.1 µM), inactives show at the highest dose ratio change, negative = inhibition, usual class: inhibitors | actives 0.01% (n = 200,000); active means well fitted inhibition curve with a large enough effect in the signal ratio, with a control signal flat, not every such curve was filed as active; inconclusive means small, poorly fitted or top-dose-only effect, or effect the other way, or a change in a side signal; the % refers to the signal ratio; further: potency means the concentration at half of the fitted maximal effect
#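 S3 HeLa cells stably expressing lamin A-EGFP splicing minigene plus DsRed2, 600 cells/well, 48 h compound exposure at 37C. Laser-scanning cytometry; analysed as GFP (500-530 nm)/RFP (575-640 nm) total intensity ratio; 0.5% DMSO vehicle.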
# ALOX12 inhib = qHTS Assay for Inhibitors of 12-hLO (12-human lipoxygenase) | purified 12-hLO, xylenol orange hydroperoxide absorbance | Polyunsaturated fatty acid lipoxygenase ALOX12 (Homo sapiens), P18054 | actives 0.12% (n = 150,000) | Potency, µM (doses to about 57.1 µM), inactives show at the highest dose activity change, negative = inhibition, actives largely listed as inhibitors; active means well fitted inhibition curve with a large enough effect; inconclusive means small, poorly fitted or top-dose-only effect; further: potency means the concentration at half of the fitted maximal effect; nearly all actives have a fitted effect of over 55% in size
#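 Purified human 12hLO (150 nM final) was preincubated with compounds for 15 min at room temperature in 25 mM Hepes pH 7.0, 0.01% Triton X-100, then reacted with 40 uM arachidonic acid for 30 min. Hydroperoxide was detected with ferrous iron/xylenol orange.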
# Active calls of the source: *; ? = inconclusive; nt = no result shown; ! = not confirmed by another sample; [ ] = another dose, or the depositor's remark. Unless noted, the call rests on the fitted dose curve; in most records, active means well fitted inhibition curve with a large enough effect (not every such curve was filed as active); inconclusive means small, poorly fitted or top-dose-only effect, or another doubt; inactive means no such curve, though single readings can be large or run the other way. Unless noted, on the % scale 0 is the no-effect control and ±100 the full control effect.
SMILES,PNC assembly inh,ALDH1A1 inh,HPGD block,Lamin A splicing,ALOX12 inhib
CCN(CC)CCNC(=O)c1ccc(Cc2nc3ccccc3[nH]2)cc1,nt,11.1%,0.3%,nt,2.6%
O=C(CN1C(=O)C2(SCC(=O)N2c2ccc(F)cc2)c2ccccc21)NC1CCCCC1 (stereo unspecified),nt,nt,nt,-11.2%[46 µM],nt
COCCCNC(=O)COc1ccc(Br)cc1Cl,-89.8*,8.3%,-12.0%,?,-1.1%
COc1ccc(NS(=O)(=O)c2ccc3c(c2)n(C)c(=O)n3C)cc1,-10.2,-10.0%,15.8µM*,18.5%,1.0%
COc1ncc2nc(-c3ccccc3)c(=O)n(C)c2n1,nt,?,nt,-6.3%,nt
COC(=O)c1cc(NC(=O)c2ccc(Cn3cc(Cl)cn3)o2)cc(C(=O)OC)c1,19.1,-4.5%,1.26µM*,16.6%,-0.1%
O=C(CCCN1C(=O)c2ccccc2C1=O)Nc1nccs1,1.0,?,-16.6%,4.0%,-4.3%
Cc1nn(-c2ccccc2)c(C)c1/C=N/n1c(-c2ccc(C(C)(C)C)cc2)n[nH]c1=S,43.1,-8.2%,?,?,-26.9%
Cc1[nH]c(=S)c(C#N)c(-c2ccco2)c1C(=O)N(C)C,nt,28.2µM*,nt,nt,nt
Nn1c(COc2ccccc2)nc2ccccc2c1=O,-88.8*,1.4%,-11.8%,7.8%,3.3%
CN(C)c1ccc(CN(C(=O)COc2ccccc2)C2CCS(=O)(=O)C2)cc1 (stereo unspecified),24.5,3.98µM*,-22.0%,5.5%,-1.2%
COc1cccc(/C=N/NC(=O)c2cc3c(OC)cccc3[nH]2)c1OC,?,-2.2%,-26.9%,-22.9%,-3.8%
CCOC(=O)C1=CC2(CC)CCCN3CCc4c(n1c1ccccc41)C32 (stereo unspecified),nt,-0.7%,nt,nt,nt
Cc1sccc1/C=N/NC(=O)c1cccc2ccccc12,-103.7*,4.6%,-6.8%,4.3%,-4.0%
CCc1ccc(-n2c(C)cc(/C=N/NC(=O)c3ccncc3)c2C)cc1,nt,7.94µM*,nt,nt,nt
Cc1nnc(SCC(=O)NCc2ccc3c(c2)OCO3)n1C,nt,5.5%,nt,nt,nt
O=c1c(CCc2ccccc2)nc2cnc(N3CCNCC3)nc2n1-c1ccccc1,nt,?,nt,-10.0%,nt
Cc1ccc(C)c(S(=O)(=O)N2CCN(CC(=O)N3CCc4ccccc4C3)CC2)c1,2.8,17.8µM*,-8.5%,-5.8%,-24.1%
Nc1ccc(Nc2ccccc2)c(Cl)c1,-22.5,14.1µM*,-17.7%,6.8%,-9.2%
CCc1nc(SCc2ccc(Cl)cc2)n[nH]1,nt,4.1%,nt,-8.8%[46 µM],nt
O=C(NCCC1=CCCCC1)c1ccc(Cl)c(S(=O)(=O)N2CCOCC2)c1,-18.9,12.6µM*,1.1%,?,-3.1%
C/C=C/COC(=O)c1[nH]c2c(c1C)C(=O)CC(c1ccco1)C2 (stereo unspecified),-101.8*,?,-12.7%,?,1.0%
CC(=O)c1cccc(NC(=O)CSc2ccc(-c3ccc4c(c3)OCO4)nn2)c1,25.3,0.7%,-5.0%,-13.3%,-3.0%
O=C(NC1CC2CCCC(C1)N2S(=O)(=O)c1ccccc1)C1CCCCC1 (stereo unspecified),84.0,28.2µM*,-11.0%,1.7%,-1.8%
COc1ccc(-c2cc(C(F)(F)F)nc(S(=O)(=O)CCCC(=O)Nc3cc(C)on3)n2)cc1OC,nt,-2.8%,nt,3.98µM*,nt
SMILES,PNC assembly inh,ALDH1A1 inh,HPGD block,Lamin A splicing,ALOX12 inhib
COc1ccc(-c2nc3c(c4c2C[C@H](c2ccccc2)OC4)CN(C(=O)Cc2cccs2)CC3)c(C)c1,nt,3.98µM*,-4.2%,10.8%[9.22 µM],-3.3%[11.4 µM]
COc1ccc(CCC(=O)NCc2nc3cccnc3n2Cc2cccc(OC)c2)cc1,nt,nt,nt,2.7%[46 µM],nt
CCOc1ccc(C(=S)N2CCCC2)cc1,2.1,?,-22.0%,-0.8%,-2.6%
COC(=O)C1=C(C)NC(=O)NC1c1ccc(-c2ccc(Cl)cc2)o1 (stereo unspecified),nt,11.2µM*,nt,4.7%[46 µM],nt
O=C(CCCN1C(=O)c2ccccc2C1=O)Nc1ccccn1,?,-3.3%,1.7%,-12.3%,-1.4%
C[C@@H]1/C=C\CC(=O)OC[C@H](C)C(=O)N[C@@H](Cc2ccccc2)C(=O)OC1,nt,6.6%[13.5 µM],nt,nt,nt
COc1ccc(C(=O)Nc2ccc(S(=O)(=O)N3CCCCC3C)cc2)c(OC)c1OC (stereo unspecified),?,17.8µM*,?,?,-6.3%
COc1ccc(N(C)C(=O)c2cnc(N3CCN(c4ncccn4)CC3)c3ccccc23)cc1,11.8,-7.3%,28.2µM*,?,-1.6%
CC(=O)NCCNc1ncnc2ccc(-c3ccc(C(=O)N(C)C)cc3)cc12,nt,?,?,10.7%,7.5%
CC(C)C1CC(=O)NC(SCC(=O)Nc2ccc(Br)cc2)=C1C#N (stereo unspecified),?,8.91µM*,-2.2%,?,-11.2%
Cc1ccc(S(=O)(=O)NC(=O)Nc2c(C)n(C)n(-c3ccccc3)c2=O)cc1,30.6,1.8%,-10.9%,-5.1%,-10.9%
Cc1c(C(=O)O)cccc1-n1c(C)cc(/C=C(/C#N)C(=O)NCc2ccccc2)c1C,nt,3.0%,nt,nt,nt
FC(F)(F)c1ccccc1NC(=S)N/N=C1\CC2CC=CC12 (stereo unspecified),nt,7.94µM*,nt,nt,nt
O=C(Cn1c(=O)oc2cc(S(=O)(=O)N3CCCC3)ccc21)N1CCc2ccccc2C1,5.3,11.2µM*,-8.6%,-11.6%,2.2%
CC(=O)Nc1ccc(NC(=O)C(Cc2ccccc2)NC(=O)C2CCCCC2)cc1 (stereo unspecified),-119.3*,-1.8%,-2.0%,-6.1%,2.3%
Cc1nn(-c2ccccc2)c(C)c1/C=C/C(=O)OCC(=O)Nc1ncc(C(F)(F)F)cc1Cl,-113.4*,?,?,2.3%,-0.6%
CCOC(=O)C1CCCN(C2CC(=O)N(c3cccc(C)c3)C2=O)C1 (stereo unspecified),18.8,?,-5.8%,1.3%,-7.7%
O=C(CCCN1C(=O)/C(=C/c2ccccc2Cl)SC1=S)Nc1ccccn1,16.9,-1.8%,15.8µM*,?,0.5%
CCOc1ccc(-n2cc(-c3ccccc3)c3c(NCCc4ccccc4)ncnc32)cc1,nt,nt,nt,-8.7%[46 µM],nt
O=C(c1c(Cl)cccc1Cl)N1CCCCCC1,8.7,3.1%,28.2µM*,-0.2%,-2.3%
